# Screening results as filed in PubChem.
# This is a sample that favours compounds with a hit; in the whole collection about 12% have one here.
# G9a block: qHTS Assay for Inhibitors of Histone Lysine Methyltransferase G9a; Histone-lysine N-methyltransferase EHMT2 (Homo sapiens), Q96KQ7; G9a H3K9 monomethylation, AlphaScreen, 2 h; Potency, µM (series often up to 102 µM), for inactives: top-dose activity, negative = inhibition, usual class: inhibitors; actives 8.8% (n = 350,000); AID 504332, 2011; also: potency is read from the fitted curve at half-maximal effect; % is scaled to controls: 0 for no effect and ±100 for the full control effect; nearly all actives have a fitted effect of over 75% in size
#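 Compounds were preincubated with 20 nM G9a for 15 min, after which biotinylated H3K9 peptide (500 nM) and SAM (20 uM) started a 2 h room-temperature reaction. Monomethylated product was quantified by antibody-based AlphaScreen chemiluminescence.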
# JMJD2A Tudor: qHTS Assay for Inhibitors of JMJD2A-Tudor Domain; Lysine-specific demethylase 4A (Homo sapiens), O75164; AlphaScreen JMJD2A-Tudor / H3K4me3 peptide binding; Potency, µM (top dose mostly 114 µM), inactives show at the highest dose activity change, negative = inhibition, hits mostly inhibitors; actives 4.4% (n = 390,000); also: potency is read from the fitted curve at half-maximal effect; % is scaled to controls: 0 for no effect and ±100 for the full control effect; nearly all actives have a fitted effect of over 50% in size
# HP1b binding inh: HTS for Inhibitors of HP1-beta Chromodomain Interactions with Methylated Histone Tails; Chromobox protein homolog 1 (Homo sapiens), P83916; AlphaScreen HP1-beta / biotin-H3K9me3 peptide binding; Potency, µM (top dose mostly 114 µM), inactives show at the top dose activity change, negative = inhibition, actives largely listed as inhibitors; actives 0.56% (n = 390,000); also: potency is read from the fitted curve at half-maximal effect; nearly all actives have a fitted effect of over 70% in size
# Target sequence (P83916 whole entry, looked up): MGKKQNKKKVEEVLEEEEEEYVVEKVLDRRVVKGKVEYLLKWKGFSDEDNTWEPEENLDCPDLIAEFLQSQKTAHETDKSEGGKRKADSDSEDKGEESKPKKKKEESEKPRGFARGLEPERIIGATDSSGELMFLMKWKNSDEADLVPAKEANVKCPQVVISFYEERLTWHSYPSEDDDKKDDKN
#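 HP1-beta protein (50 nM final) preincubated 30 min at room temperature with biotinylated H3(1-18)K9me3 peptide (50 nM) in PBS pH 7.4, 0.01% Tween-20, then compound added for 30 min. AlphaScreen streptavidin donor/nickel chelate acceptor beads (10 ug/mL final), 30 min dark, luminescence read.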
# PLK1 PBD block: qHTS for Inhibitors of PLK1-PDB (polo-like kinase 1 - polo-box domain): Primary Screen; Potency, µM, without a hit: max response, negative = inhibition, usual class: inhibitors; Serine/threonine-protein kinase PLK1 (Homo sapiens), P53350; Plk1 PBD binding of FITC phosphopeptide, fluorescence polarization; actives 2.8% (n = 360,000); also: potency is read from the fitted curve at half-maximal effect; series mostly up to about 57 µM; % is scaled to controls: 0 for no effect and ±100 for the full control effect; nearly all actives have a fitted effect of over 65% in size
# PI5P4K alpha inh: qHTS for Inhibitors of phosphatidylinositol 5-phosphate 4-kinase (PI5P4K) | PI5P4Kalpha enzyme, ADP-Glo luminescence, 60 min; active compounds read low | Phosphatidylinositol 5-phosphate 4-kinase type-2 alpha (Homo sapiens), P48426 | max response, % | actives 1.2% (n = 330,000); active = max response of -50% or lower; inconclusive = between -30% and -50%; inactive = -30% or higher; also: value at the top dose of about 77 µM; % is scaled to controls: 0 for no effect and ±100 for the full control effect
# Target sequence (P48426 whole entry, looked up): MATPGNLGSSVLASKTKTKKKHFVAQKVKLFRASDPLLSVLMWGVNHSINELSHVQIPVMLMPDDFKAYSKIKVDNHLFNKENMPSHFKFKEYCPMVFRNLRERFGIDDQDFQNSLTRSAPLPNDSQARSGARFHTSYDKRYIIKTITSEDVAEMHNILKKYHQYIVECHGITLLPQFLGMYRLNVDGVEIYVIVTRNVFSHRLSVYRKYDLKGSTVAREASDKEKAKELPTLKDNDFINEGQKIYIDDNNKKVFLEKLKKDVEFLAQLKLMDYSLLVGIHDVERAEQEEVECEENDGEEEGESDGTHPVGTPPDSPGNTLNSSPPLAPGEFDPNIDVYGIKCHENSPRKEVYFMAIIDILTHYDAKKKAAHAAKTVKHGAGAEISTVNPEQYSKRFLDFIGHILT
#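 ADP-Glo luminescence end-point read after a 60 min room-temperature kinase reaction of PI5P4Kalpha plus substrate, initiated with ATP at 5 microM final. Buffer: 0.038 M HEPES pH 7.4, EGTA, 0.1% CHAPS, 5% DMSO.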
# BAZ2B block: qHTS Assay for Inhibitors of BAZ2B; Bromodomain adjacent to zinc finger domain protein 2B (Homo sapiens), Q9UIF8; AlphaScreen BAZ2B-H3K14Ac peptide displacement; Potency, µM (doses to about 114 µM), inactives show top-dose activity change, negative = inhibition, usual class: inhibitors; actives 4.4% (n = 360,000); AID 504333, 2011; also: potency is read from the fitted curve at half-maximal effect; % is scaled to controls: 0 for no effect and ±100 for the full control effect; nearly all actives have a fitted effect of over 60% in size
#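 Compounds, titrated to a top concentration of 110 uM, were incubated 30 min at room temperature with preformed BAZ2B/acetyl-K14 H3 peptide complex (50 nM each). Proximity signal was measured by AlphaScreen after 20 min with beads.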
# Active calls of the source: *; ? = inconclusive; . = no result given; [ ] = another dose, or the depositor's remark. Unless noted, calls follow the shape of the dose curve; as a rule, active = well fitted curve in the direction sought with a large enough effect; inconclusive = small, poorly fitted or top-dose-only effect, or another doubt; inactive = no such curve, though single readings can be large; an effect the other way counts as inactive or inconclusive.
SMILES,G9a block,JMJD2A Tudor,HP1b binding inh,PLK1 PBD block,PI5P4K alpha inh,BAZ2B block
Cc1ccc(CN2COc3ccc4c(-c5ccccc5)cc(=O)oc4c3C2)cc1,27.1%[59 µM],1.0%,88.9%,.,.,2.2%
CC(C)c1nc2sc3c(c2c(=O)o1)CCCC3,12.0%[59 µM],17.4%,35.5%,-6.5%,-3.4,2.7%
COCCn1c(SCC(=O)c2ccc(Cl)cc2)nnc1C(C)C,11.2µM*,50.1µM*,-11.1%,?,-21.6,0.2%
COc1ccc(/C=C2\SC(=S)N(CCCC(=O)NNC(=O)c3ccccc3O)C2=O)cc1,2.2%,-12.8%[11.4 µM],?,23.8µM*,14.2,50.1µM*
Cc1ccc(NC(=O)COC(=O)Cc2c[nH]c3ccccc23)cc1F,35.5µM*,?,8.7%,-0.4%,-1.7,-34.9%
CCN=C1S/C(=C\c2ccc(OC)c(OCC)c2)C(=O)N1CC,?,.,.,.,.,-3.0%
CCc1ccc(NC(=O)CSC2=Nc3ccccc3C3=NC(CCC(=O)NCCc4ccccc4)C(=O)N23)cc1 (stereo not drawn),-4.1%[59 µM],-30.3%,18.6%,.,.,-21.9%
CCOc1cc(C2c3c(oc4ccc(F)cc4c3=O)C(=O)N2Cc2ccco2)ccc1O (stereo not drawn),-27.2%[59 µM],-10.0%,25.7%,.,.,-5.1%
COc1ccc(-c2cc(C(=O)N/N=C/c3ccc(OC)c(COCC(F)(F)C(F)F)c3)c3ccccc3n2)c(OC)c1,6.0%[12.7 µM],?,?,2.99µM*,-29.7,-0.5%
CCc1nnc(NS(=O)(=O)c2ccc(NC(=S)NC(=O)c3ccc(OC)cc3)cc2)s1,?,-17.0%,-10.6%,?,-18.7,-10.5%
COc1ccc(NC(=O)c2cc([N+](=O)[O-])ccc2NC(=O)CNCc2ccccn2)c(OC)c1,28.2µM*,79.4µM*,-1.2%,?,-12.3,?
COc1cccc(C(=O)N2CCC[C@H]2C(=O)N2CCC[C@H]2C(=O)NCc2ccccn2)c1,.,.,.,0.2%,10.2,.
COc1cc(/C=N/NC(=O)c2nc(-c3ccccc3)n(-c3ccccc3)n2)ccc1O,-12.6%[59 µM],-23.6%,4.8%,-4.5%,-9.7,-1.1%
COC(=O)c1sc(N2C(=O)C(O)=C(C(=O)c3ccc(C)o3)C2c2ccc(F)cc2)nc1C (stereo not drawn),12.6µM*,-35.6%,5.0%,?,.,-5.3%
CC12CC3(O)OC(O1)C1(COC(=O)c4ccccc4)[C@@H]3CC21O[C@@H]1O[C@H](CO)[C@@H](O)[C@H](O)[C@H]1O,19.6%[59 µM],.,.,.,.,.
Cc1c(Cl)cccc1NC(=O)CCCCCN1C(=O)CCC1=O,-6.3%[12.7 µM],10.4%,34.2%,-7.0%,-0.2,13.3%
Cc1nc2ccc(S(=O)(=O)Nc3cccc(-c4nc5cccnc5s4)c3C)cc2s1,50.1µM*,-30.6%,-2.1%,-21.2%,11.1,-34.4%
Cc1cccc(C)c1OCCCN1CCOCC1,35.5µM*,-14.9%,-0.8%,-4.1%,5.0,-22.5%
O=C(Oc1cccnc1)c1cc(S(=O)(=O)N2CCCCC2)ccc1Cl,?,31.0%,33.1%,16.8µM*,-4.4,2.8%
CCCSC1=N/C(=C\c2ccsc2)C(=O)S1,51.1%[12.7 µM],74.7%,87.1%,-6.0%,1.3,20.3%
CCc1nnc(NC(=O)CSc2nnc(CSc3nc(C)cc(C)n3)o2)s1,39.8µM*,-23.9%,24.5%,-2.8%,.,-7.6%
Cc1ccc(NC(=O)CN2C(=O)c3cccnc3Oc3ccc(Cl)cc32)cc1,-29.8%[59 µM],-9.6%,27.8%,.,.,0.4%
O=C(O)c1nn(Cc2ncc(-c3cccc(Cl)c3)o2)c(=O)c2ccccc12,39.8µM*,-30.1%,?,?,-26.2,-19.9%
COc1ccc(S(=O)(=O)N(Cc2ccc(OC)c(OC)c2)Cc2ccco2)cc1,50.1µM*,-11.6%,8.7%,1.4%,-2.9,?
COc1cc(/C=C(\C#N)c2nc3ccccc3c(=O)[nH]2)cc(OC)c1OC,-26.0%[59 µM],4.2%,20.9%,.,.,4.1%
SMILES,G9a block,JMJD2A Tudor,HP1b binding inh,PLK1 PBD block,PI5P4K alpha inh,BAZ2B block
COC(=O)[C@]12CCCCC=C1N(Cc1ccco1)C(=O)[C@H](CC(=O)NCCc1ccccc1OC)C2,.,.,.,-6.7%,4.8,.
COc1c(F)c(F)c(C(=O)Nc2ccc(N3CCN(Cc4ccccc4)CC3)cc2)c(F)c1F,17.8µM*,-22.6%,-2.1%,-5.6%,.,-31.8%
COc1ccc(CNC(=O)c2cc3c(=O)n(Cc4cccs4)ccc3nc2C)cc1,17.2%[59 µM],-7.3%,11.8%,.,.,-11.3%
C/[N+]([O-])=C\c1cccc(OCCN2CCN(c3ncc(C(F)(F)F)cc3Cl)CC2)c1,17.9%,?,4.4%,11.9µM*,-5.5,?
CCOC(=O)c1ccc(-c2ccc(/C=N/NC(=O)CN(c3cccc(C)c3)S(C)(=O)=O)o2)cc1,7.94µM*,-19.0%,26.1%,4.1%,-12.3,-35.2%
Cc1ccc(-c2ccc(CCC(=O)O)n2-c2ccc(C(=O)O)cc2)cc1,31.6µM*,-16.9%,21.5%,-4.8%,-7.8,?
CCN(CC)CCc1c(C)[nH]c(C(=O)OCc2ccccc2)c1C,79.4µM*,-33.7%,-12.8%,-0.4%,.,?
O=c1c(Cl)c(O)ccn1C1OC(CO)C(O)C1O (stereo not drawn),.,?,17.9%,-3.5%,-0.7,.
CCOC(=S)N/C(=N\S(C)(=O)=O)c1ccccc1,15.8µM*,-11.0%[11.4 µM],19.4%,16.8µM*,0.6,-18.6%
O=C(NCC1CCCCC1)c1ccc(=O)[nH]c1,44.7µM*,-2.7%,-0.3%,-1.1%,-1.0,-3.1%
O=C(NC(=S)N1CCCCC1c1cccnc1)c1ccc(Br)cc1 (stereo not drawn),22.4µM*,-0.3%,35.5%,?,0.4,-4.1%[57.1 µM]
CC(C)Cn1c(=O)c2sccc2n2c(CCCC(=O)N3CCN(c4ccc(F)cc4)CC3)nnc12,26.8%[59 µM],-5.1%,64.8%,.,.,8.7%
O/C(=C\c1nc2ccccc2[nH]1)c1cccs1,25.1µM*,-28.8%,-3.2%[57 µM],-18.1%,-10.3,-29.6%
O=C(CC(O)c1ccncc1)c1ccccc1O (stereo not drawn),.,-13.1%,26.9%[57 µM],-11.8%,5.1,.
CC1CCN(c2nn3c(=O)c(C(=O)NCCc4ccccc4)cnc3s2)CC1,4.9%[59 µM],0.6%,21.0%,.,.,2.5%
Cc1cc(O)c2c(c1)OC1(C)CCC3C(C)(C)CCCC34COC2C14 (stereo not drawn),-50.3%[12.7 µM],.,.,.,.,.
